Laboratory results published in PubChem BioAssay (NCATS).
Results filed as inconclusive are left out. Where a call stands in place of a potency, no number is given. A number with no mark means an inactive call. The source made the active and inactive calls. Unless noted, calls follow the shape of the dose curve; as a rule, active = well fitted curve in the direction sought with a large enough effect; inconclusive = small, poorly fitted or top-dose-only effect, or another doubt; inactive = no such curve, though single readings can be large; an effect the other way counts as inactive or inconclusive.

Assays:
[1] = qHTS for Inhibitors of Plasmodium falciparum (GB4) proliferation (AID 504315); also: nearly all actives have a fitted effect of over 50% in size
How it was run: (§1)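 Erythrocytes infected with P. falciparum line (0.3% parasitemia, 2.5% hematocrit final) incubated with compounds 72 h at 37 °C, 5% CO2; SYBR Green lysis buffer added, fluorescence read next day. Normalized to 0.29 uM artemisinin and DMSO.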

[2] = qHTS for Inhibitors of Plasmodium falciparum (CP250) proliferation (AID 504320); also: potency is read from the fitted curve at half-maximal effect
How it was run: as §1

[3] = biological target: Atrial natriuretic peptide receptor 1 (Homo sapiens) (UniProt P16066); test: Natriuretic polypeptide receptor (hNpr1) antagonism - Pilot CMLD screen (AID 1347052; calls by dose curve;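 also: cGMP level read as GloSensor luciferase luminescence after agonist stimulation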; also: potency is read from the fitted curve at half-maximal effect)
[4] = qHTS for Inhibitors of Plasmodium falciparum (HB3) proliferation (AID 504318); also: nearly all actives have a fitted effect of over 60% in size; also: potency is read from the fitted curve at half-maximal effect
How it was run: as §1

[5] = qHTS for Inhibitors of Plasmodium falciparum (7G8) proliferation (AID 504316); also: nearly all actives have a fitted effect of over 65% in size; also: potency is read from the fitted curve at half-maximal effect
How it was run: as §1

Atrial natriuretic peptide receptor 1 (Homo sapiens), sequence (P16066 whole entry, looked up): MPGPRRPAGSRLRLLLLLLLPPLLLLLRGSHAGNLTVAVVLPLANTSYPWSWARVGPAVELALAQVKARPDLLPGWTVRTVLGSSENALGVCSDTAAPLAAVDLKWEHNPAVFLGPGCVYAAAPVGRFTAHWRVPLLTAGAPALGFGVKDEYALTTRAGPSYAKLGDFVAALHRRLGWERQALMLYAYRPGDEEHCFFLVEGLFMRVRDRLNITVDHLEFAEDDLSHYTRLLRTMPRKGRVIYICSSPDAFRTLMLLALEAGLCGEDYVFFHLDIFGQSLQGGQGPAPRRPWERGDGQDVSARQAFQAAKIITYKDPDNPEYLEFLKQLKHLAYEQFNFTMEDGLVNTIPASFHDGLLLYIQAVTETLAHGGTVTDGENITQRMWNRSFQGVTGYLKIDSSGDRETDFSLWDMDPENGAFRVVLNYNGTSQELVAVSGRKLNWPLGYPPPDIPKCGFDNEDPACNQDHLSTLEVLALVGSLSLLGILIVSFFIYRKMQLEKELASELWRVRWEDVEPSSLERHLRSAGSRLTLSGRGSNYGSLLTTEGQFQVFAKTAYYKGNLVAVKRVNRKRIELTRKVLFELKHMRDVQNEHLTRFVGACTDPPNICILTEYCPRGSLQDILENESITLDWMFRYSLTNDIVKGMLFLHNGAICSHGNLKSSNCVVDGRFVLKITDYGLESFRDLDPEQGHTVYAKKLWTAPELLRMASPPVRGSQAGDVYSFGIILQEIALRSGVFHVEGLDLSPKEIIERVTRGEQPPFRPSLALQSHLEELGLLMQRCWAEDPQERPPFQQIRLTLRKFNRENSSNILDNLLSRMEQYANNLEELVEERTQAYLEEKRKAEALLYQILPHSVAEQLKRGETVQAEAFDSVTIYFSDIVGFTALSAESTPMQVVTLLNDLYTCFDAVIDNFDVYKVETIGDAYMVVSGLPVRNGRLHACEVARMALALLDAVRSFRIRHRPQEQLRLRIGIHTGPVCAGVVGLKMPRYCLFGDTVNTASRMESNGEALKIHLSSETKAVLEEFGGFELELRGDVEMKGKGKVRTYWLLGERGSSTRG

SMILES	Potency [1]	Potency [2]	Potency [3]	Potency [4]	Potency [5]
COC(=O)CC=C[C@@H](C)[C@@H](C=NOC[C@H]1O[C@H](c2ccccc2)C=C[C@H]1Oc1ccc(OC)cc1)N[S+](=O)([O-])c1ccc(C)cc1	inactive	inactive	inactive	–	–
COC(=O)C1=C(C)N(CC2CC2)C(=O)NC1c1ccc(Br)cc1 (stereo not given)	inactive	inactive	inactive	inactive	–
C=C(CCN1C=C(C(=O)OCC)C(c2ccccc2)NC1=O)c1ccc(Cl)cc1 (stereo not given)	inactive	inactive	inactive	–	–
COC(=O)C1=C(C(=O)OC)[C@@H]2N(Cc3ccccc3)c3ccccc3[C@@]23C[C@@H](C(=O)OC)N(C(=O)NCc2ccccc2)C3=C1	inactive	inactive	inactive	–	–
CC(CCN1CCCc2nc(C)c(C)cc21)=NOC[C@@H](O)COCc1ccco1	inactive	inactive	inactive	–	–
C[C@H]1CC[C@H]2C(=O)N(Cc3ccccc3)C[C@@H](O)CN2[C@H]1c1cccc(Br)c1	inactive	inactive	inactive	–	–
COc1cccc([C@@H]2NC(=O)CC=C[C@H](C)[C@H](c3cccc(OC)c3)NC(=O)CC=C[C@H]2C)c1	inactive	inactive	inactive	–	–
COc1ccc2c(c1)O[C@@H](c1ccc3c(c1)OCO3)[C@H](OC(=O)NCCOc1ccccc1)C2=O	inactive	inactive	inactive	–	–
C[C@H]1C=CCC(=O)NCc2cccc(c2)CNC(=O)N[C@@H]1c1ccccc1	inactive	inactive	inactive	–	–
COc1cccc([C@H]2Oc3ccc(OC)cc3C(=NO[C@H](C)CN3CCCc4nc(C)c(C)cc43)[C@H]2O)c1	inactive	inactive	inactive	inactive	–
C[C@H]1Cc2c(COc3ccccc3)nc3c(c2CO1)CN(S(=O)(=O)c1ccc2c(c1)OCCN2C)CC3	inactive	inactive	inactive	–	–
COc1ccc([C@]23Cc4cc(OC)c(OC)cc4[C@H](O2)c2c(cc(C)oc2=O)O3)cc1	inactive	inactive	inactive	inactive	–
CCOC(=O)NN=C1C[C@@H](O)[C@@H](O)[C@@H]2[C@H]3C(=O)N(C4CCCCC4)C(=O)[C@@H]3CC[C@H]12	inactive	inactive	inactive	inactive	–
COc1cccc(-c2coc3ccc(Br)cc3c2=O)c1	inactive	inactive	inactive	inactive	–
C=CCN1c2ccccc2[C@]23CCC(=O)N(Cc4ccco4)C2=NC(C(=O)OC)=C(C(=O)OC)[C@H]13	inactive	inactive	inactive	inactive	–
COC(=O)CCCC1=CC2=C(c3ccccc3)C(=O)C(C)(OC(=O)C3CCCC3)C(=O)C2=CN1c1ccc(OC)cc1 (stereo not given)	inactive	inactive	inactive	–	–
O=C1CCCC2=C1[C@H]1O[C@](c3ccsc3)(Cc3c1ccc1ccccc31)O2	inactive	inactive	inactive	inactive	–
CC1=CC[C@@H](COc2ccccc2)O[C@@]2(C1)C(=O)N(Cc1ccc(F)cc1)c1ccccc12	inactive	inactive	inactive	–	–
O=c1oc2ccccc2c2c1[C@H]1O[C@](c3ccsc3)(Cc3ccccc31)O2	inactive	inactive	inactive	inactive	–

SMILES	Potency [1]	Potency [2]	Potency [3]	Potency [4]	Potency [5]
CCOC(=O)CCN1C(=O)[C@@H]2[C@H]3[C@H](O)[C@H](O)CC(=NOCc4ccccc4)[C@@H]3CC[C@H]2C1=O	inactive	inactive	inactive	–	–
COc1ccc([C@]23Cc4c(ccc5ccccc45)[C@H](O2)C2=C(CCCC2=O)O3)cc1	inactive	inactive	inactive	–	–
O=C1[C@@H]2[C@H]3[C@H](O)[C@H](O)CC(=NOC[C@@H](O)COCc4ccco4)[C@@H]3CC[C@H]2C(=O)N1Cc1ccccc1	inactive	inactive	inactive	–	–
COc1cc2c(cc1OC)[C@@]1(c3ccccc3)CCCC[C@H]1[C@@H]2NC(=O)C(F)(F)F	inactive	inactive	inactive	–	–
CC(C)=CCCC(C)=CCN1C(=O)[C@@]2(CC(C)=C[C@@H](COCc3ccccc3)O2)c2ccccc21	inactive	inactive	inactive	–	–
CC1(C)CC(=O)C2=C(C1)O[C@@]1(c3ccsc3)Cc3cc(C#N)ccc3[C@H]2O1	inactive	inactive	inactive	inactive	–
COC(=O)[C@@H]1CC23C(=NC(c4ccc([N+](=O)[O-])cc4)=C(C(F)(F)F)[C@@H]2N(C)c2ccccc23)N1C(C)=O (stereo not given in full)	inactive	inactive	inactive	–	–
COC(=O)C1=C(C)N(Cc2ccccc2)C(=NCCCCO)NC1c1cccc(F)c1 (stereo not given)	–	–	–	inactive	–
COc1ccc(-c2nc3c(c4c2C[C@H](c2ccccc2)OC4)CN(C(=O)N[C@@H](C)C(=O)OC(C)C)CC3)c(C)c1	–	inactive	inactive	1650 nM (active)	1510 nM (active)
C[C@@H]1CC2=CCCC2[C@]2(O1)C(=O)N(CC1CC1)c1cccc(Br)c12 (stereo not given in full)	–	inactive	inactive	inactive	inactive
CCN1C(N(C)CCc2ccc(Br)cc2)=NC(c2ccccc2)C(C(=O)OC)=C1C (stereo not given)	–	–	inactive	inactive	inactive
C#CCN1C(=O)[C@]2(OCCC=C[C@H]2C)c2ccccc21	–	inactive	inactive	inactive	inactive
COC(=O)c1c(C(=O)OC)c2c3cc(OC)c(OC)cc3cc([Si](C)(C)C)n2c1C(=O)OC	–	inactive	inactive	2130 nM (active)	1510 nM (active)
N#Cc1ccc2c(c1)C[C@]1(c3ccsc3)OC3=C(C(=O)OC4(CCCCC4)C3)[C@H]2O1	–	inactive	inactive	inactive	inactive
CCOC(=O)CN1C(=O)C2(CC(C)=C[C@@H](C)O2)c2c(Br)cccc21 (stereo not given in full)	–	–	inactive	inactive	inactive
COC(=O)C1=C(C)N(Cc2ccccc2)C(=NCCc2ccc([N+](=O)[O-])cc2)NC1c1cccc(F)c1 (stereo not given)	–	–	inactive	inactive	2690 nM (active)
COc1cc(C(CC2=CCCCC2)NC(=O)C(F)(F)F)cc(OC)c1OC (stereo not given)	–	inactive	inactive	inactive	inactive
COC(=O)C1=C(C(=O)OC)[C@@H]2N(Cc3ccccc3)c3ccccc3[C@@]23CCC(=O)N(CCc2ccccn2)C3=N1	–	inactive	inactive	–	1510 nM (active)
COC(=O)C1=C(C)N(Cc2ccccc2)C(=NCCc2c[nH]c3ccccc23)NC1c1ccc(Br)cc1 (stereo not given)	–	inactive	inactive	inactive	inactive

SMILES	Potency [1]	Potency [2]	Potency [3]	Potency [4]	Potency [5]
CCCNC(=O)OC[C@H]1O[C@H](CCON=C(C)CCN2CCCCc3nc(C)c(C)cc32)C=C[C@H]1Oc1ccc(OC)cc1	–	–	inactive	2820 nM (active)	1900 nM (active)
COC(=O)N1C(C=CC=Cc2ccc(OC)cc2)=Cc2ccccc2C1CC(C)=O (stereo not given)	–	inactive	inactive	–	1510 nM (active)
COC(=O)c1c(C(=O)OC)c2c3cc(OC)c(OC)cc3ccn2c1C(=O)OC	–	inactive	inactive	inactive	inactive
Cc1cc2c(c(=O)n1-c1ccccc1)[C@H]1O[C@](c3ccsc3)(Cc3ccccc31)O2	–	inactive	inactive	–	1510 nM (active)
COC(=O)C1=C(C)N(CCC(C)O)C(=O)N(C(C)=O)C1c1ccccc1 (stereo not given)	–	inactive	inactive	inactive	inactive
COC(=O)C1=C(C)N(Cc2ccccc2)C(=S)NC1c1cccc(C(F)(F)F)c1 (stereo not given)	–	inactive	inactive	inactive	inactive
Cc1ccccc1Nc1oc(-c2ccccc2)nc1C(C)(C)C	–	–	inactive	1690 nM (active)	1900 nM (active)
C[C@H]1[C@@H](C(=O)N2CCCC2)CC(=NOCc2ccccc2)C(=NOCc2ccccc2)C[C@H]1c1ccccc1	–	inactive	inactive	1690 nM (active)	478 nM (active)
COc1ccccc1C=CC1=CC2(C)CC1(C)C(c1ccccc1OC)CC2=O (stereo not given)	–	–	inactive	1690 nM (active)	1690 nM (active)
c1ccc(C2NCCc3c2[nH]c2ccccc32)cc1 (stereo not given)	–	inactive	inactive	inactive	inactive
COc1cccc([C@@H]2Oc3ccc(OC)cc3C[C@@H]2OC(=O)N[C@H]2CCCc3ccccc32)c1	–	inactive	inactive	–	1510 nM (active)
COC(=O)C1=C(C)N(Cc2ccccc2)C(=NCCc2ccc(O)cc2)NC1c1ccc(Br)cc1 (stereo not given)	–	–	inactive	inactive	inactive
COC(=O)c1ccc(CN2C(=O)[C@@]3(CC(C)=CC[C@@H](C)O3)c3ccccc32)cc1	–	inactive	inactive	inactive	inactive
COc1cc2c(cc1OC)[C@@H]1O[C@](CCCCN3C(=O)c4ccccc4C3=O)(C2)Oc2cc(C)n(Cc3ccccc3)c(=O)c21	–	1690 nM (active)	inactive	1690 nM (active)	1510 nM (active)
C[C@H]1CC[C@H]2C(=O)N(Cc3ccc(Cl)cc3)C[C@@H](O)CN2[C@H]1c1ccc(Br)cc1	–	inactive	inactive	–	1690 nM (active)
COCc1cc2cc3c(cc2c2c(C(=O)OC)c(C(=O)OC)c(C(=O)OC(C)(C)C)n12)OCO3	–	inactive	3350 nM (active)	–	1510 nM (active)
CCN1C(=NCc2ccc(OC)cc2)NC(c2ccccc2)C(C(=O)OC)=C1C (stereo not given)	–	inactive	inactive	inactive	inactive
CC1(C)CC(=O)C2=C(C1)O[C@@]1(CCCCN3C(=O)c4ccccc4C3=O)Cc3ccccc3[C@H]2O1	–	–	inactive	1510 nM (active)	1510 nM (active)
